Reference: ChEMBL document CHEMBL2218924, “A broad activity screen in support of a chemogenomic map for kinase signalling research and drug discovery” (Biochem J, 2013)

Legend:
[1] = molecular target: T1, Phosphorylase b kinase gamma catalytic chain, liver/testis isoform (Homo sapiens) (UniProt P15735); conditions: at 1 µM
T1 sequence (whole entry): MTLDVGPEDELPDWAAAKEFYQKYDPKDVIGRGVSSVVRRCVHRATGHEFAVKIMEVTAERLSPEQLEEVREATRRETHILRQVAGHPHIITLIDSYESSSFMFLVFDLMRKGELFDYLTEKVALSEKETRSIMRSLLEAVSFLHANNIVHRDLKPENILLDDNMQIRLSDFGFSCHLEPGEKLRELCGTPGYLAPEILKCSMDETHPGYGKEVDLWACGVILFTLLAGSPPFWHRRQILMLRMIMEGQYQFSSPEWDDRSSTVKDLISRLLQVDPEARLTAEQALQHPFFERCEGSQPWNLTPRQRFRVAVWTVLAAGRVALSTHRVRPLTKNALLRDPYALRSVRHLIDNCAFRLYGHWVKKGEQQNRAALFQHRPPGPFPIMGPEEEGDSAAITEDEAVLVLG

[2] = molecular target: T1, Phosphorylase b kinase gamma catalytic chain, liver/testis isoform (Homo sapiens); conditions: at 10 µM
[3] = molecular target: Serine/threonine-protein kinase pim-1 (Homo sapiens) (UniProt P11309); conditions: at 1 µM
Serine/threonine-protein kinase pim-1 (Homo sapiens), sequence (P11309 whole entry, looked up): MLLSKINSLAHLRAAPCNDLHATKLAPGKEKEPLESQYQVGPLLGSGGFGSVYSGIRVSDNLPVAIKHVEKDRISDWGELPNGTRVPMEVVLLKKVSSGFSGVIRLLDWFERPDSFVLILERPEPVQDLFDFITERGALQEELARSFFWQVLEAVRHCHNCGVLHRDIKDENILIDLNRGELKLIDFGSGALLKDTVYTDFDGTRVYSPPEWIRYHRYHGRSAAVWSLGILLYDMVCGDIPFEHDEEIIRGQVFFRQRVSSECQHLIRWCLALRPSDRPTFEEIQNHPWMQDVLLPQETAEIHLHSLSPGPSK

[4] = molecular target: Serine/threonine-protein kinase pim-1 (Homo sapiens) (UniProt P11309); conditions: at 10 µM
[5] = molecular target: Serine/threonine-protein kinase pim-2 (Homo sapiens) (UniProt Q9P1W9); conditions: at 1 µM
Serine/threonine-protein kinase pim-2 (Homo sapiens), sequence (Q9P1W9 whole entry, looked up): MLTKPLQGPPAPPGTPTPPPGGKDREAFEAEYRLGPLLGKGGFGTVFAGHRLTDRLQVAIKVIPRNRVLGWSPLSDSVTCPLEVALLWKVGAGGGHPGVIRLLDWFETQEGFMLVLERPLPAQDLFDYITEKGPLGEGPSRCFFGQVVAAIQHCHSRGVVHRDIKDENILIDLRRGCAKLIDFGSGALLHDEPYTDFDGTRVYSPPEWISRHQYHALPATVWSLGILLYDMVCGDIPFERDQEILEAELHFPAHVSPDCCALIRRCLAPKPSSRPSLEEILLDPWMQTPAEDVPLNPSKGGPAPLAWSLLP

[6] = molecular target: Serine/threonine-protein kinase pim-2 (Homo sapiens) (UniProt Q9P1W9); conditions: at 10 µM
[7] = molecular target: Serine/threonine-protein kinase pim-3 (Homo sapiens) (UniProt Q86V86); conditions: at 1 µM
[8] = molecular target: Serine/threonine-protein kinase pim-3 (Homo sapiens) (UniProt Q86V86); conditions: at 10 µM
[9] = molecular target: Serine/threonine-protein kinase PLK1 (Homo sapiens) (UniProt P53350); conditions: at 1 µM
Serine/threonine-protein kinase PLK1 (Homo sapiens), sequence (P53350 whole entry): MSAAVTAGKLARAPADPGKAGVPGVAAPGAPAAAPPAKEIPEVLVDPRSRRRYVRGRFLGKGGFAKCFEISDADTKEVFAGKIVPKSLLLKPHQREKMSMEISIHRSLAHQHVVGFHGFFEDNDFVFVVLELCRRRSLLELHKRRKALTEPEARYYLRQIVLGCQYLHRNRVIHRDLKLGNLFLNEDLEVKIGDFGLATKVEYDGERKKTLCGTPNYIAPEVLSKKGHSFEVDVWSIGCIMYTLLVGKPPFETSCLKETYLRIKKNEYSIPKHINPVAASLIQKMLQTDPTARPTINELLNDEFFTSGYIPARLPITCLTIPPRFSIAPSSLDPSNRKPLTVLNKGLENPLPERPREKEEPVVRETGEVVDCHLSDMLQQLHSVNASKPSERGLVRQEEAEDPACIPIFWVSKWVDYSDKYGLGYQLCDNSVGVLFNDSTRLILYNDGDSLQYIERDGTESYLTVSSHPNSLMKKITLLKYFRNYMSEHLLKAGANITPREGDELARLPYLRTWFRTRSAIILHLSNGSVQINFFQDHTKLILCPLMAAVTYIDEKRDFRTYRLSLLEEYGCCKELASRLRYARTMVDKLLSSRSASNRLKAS

[10] = molecular target: Serine/threonine-protein kinase PLK1 (Homo sapiens) (UniProt P53350); conditions: at 10 µM

Row | SMILES | residual activity [1] | residual activity [2] | residual activity [3] | residual activity [4] | residual activity [5] | residual activity [6] | residual activity [7] | residual activity [8] | residual activity [9] | residual activity [10]
1 | O=C(O)c1ccc2c3c1cccc3c(=O)n1c3ccccc3nc21 | 95% | 72% | 58% | 23% | 14% | 0% | 15% | 1% | 92% | 94%
2 | N#CC(C#N)=C(N)/C(C#N)=C/c1ccc(O)cc1 |  |  |  |  |  | 118% |  | 88% | 79% | 36%
3 | CO[C@@H]1[C@H](N(C)C(=O)c2ccccc2)C[C@H]2O[C@]1(C)n1c3ccccc3c3c4c(c5c6ccccc6n2c5c31)C(=O)NC4 | 44% | 29% | 33% | 16% | 80% | 94% | 93% | 88% |  | 61%
4 | CCN(CC)C(=O)c1ccc(Nc2nc(OCC3CCCCC3)c3nc[nH]c3n2)cc1 |  |  | 77% | 56% | 143% |  |  |  | 78% | 66%
5 | CN(C)CCCn1cc(C2=C(c3c[nH]c4ccccc34)C(=O)NC2=O)c2ccccc21 | 88% | 63% |  |  | 15% | 4% | 22% | 5% | 114% | 84%
6 | c1ccc2c(-c3ccncc3)c[nH]c2c1 | 103% | 86% | 97% | 49% | 97% |  | 91% | 86% | 86% | 65%
7 | CCN(CC)CCCCN1c2ccccc2Oc2ccc(Cl)cc21 | 112% | 122% |  |  | 97% | 125% | 92% | 47% | 109% | 76%
8 | O=C1NC(=O)/C(=C\c2ccc3nccnc3c2)S1 | 90% | 50% | 42% | 10% | 75% | 22% | 61% | 14% | 80% | 64%
9 | O=C(Nc1cccc(Nc2nccc(Nc3cccc(C(F)(F)F)c3)n2)c1)C1CC1 | 94% | 80% | 66% | 64% | 110% | 119% | 104% | 104% | 78% | 74%
10 | COc1ccc(S(=O)(=O)N(CCO)c2ccccc2CN(C)C/C=C/c2ccc(Cl)cc2)cc1 | 116% | 83% | 96% | 73% | 143% | 137% | 86% | 82% | 76% | 72%
11 | N#C/C(=C(\N)Sc1ccc(N)cc1)c1ccccc1C(F)(F)F |  | 108% | 79% | 83% | 130% | 133% | 87% | 84% | 85% | 90%
12 | Cc1nc2cc3nc(-c4cccs4)cnc3cc2n1C | 94% | 111% | 100% | 101% | 90% | 121% | 101% | 102% | 118% | 85%
13 | Oc1ccc(-c2nc(-c3ccc(F)cc3)c(-c3ccncc3)[nH]2)cc1 | 107% | 98% | 96% | 91% | 125% |  | 96% | 92% | 94% | 83%
14 | Nc1ccc2ncnc(NCCc3ccc(Oc4ccccc4)cc3)c2c1 | 88% | 75% | 100% | 93% | 93% | 136% | 90% | 89% | 90% | 85%
15 | COc1cc2ncnc(Nc3ccc(NC(=O)c4ccccc4)cc3)c2cc1OC | 101% |  | 88% | 96% | 85% |  | 107% | 99% | 105% | 
16 | COc1cc2ncnc(N3CCN(C(=O)Nc4ccc(Oc5ccccc5)cc4)CC3)c2cc1OC | 103% | 122% | 111% | 122% | 92% | 149% | 91% | 93% | 63% | 61%
17 | Cc1cc(Nc2nc(-c3ccccc3)nc3ccccc23)n[nH]1 |  | 35% | 104% | 57% | 126% |  |  |  | 73% | 40%
18 | CN(C)c1ccc(/C=C2\C(=O)Nc3ccccc32)cc1 | 98% | 85% | 77% | 93% | 92% | 112% | 106% | 91% | 88% | 76%

Row | SMILES | residual activity [1] | residual activity [2] | residual activity [3] | residual activity [4] | residual activity [5] | residual activity [6] | residual activity [7] | residual activity [8] | residual activity [9] | residual activity [10]
19 | O=C1Nc2ccc(Br)cc2/C1=C\c1cc2c([nH]1)CCCC2 | 77% | 78% |  | 105% | 129% | 106% | 105% | 112% | 82% | 80%
20 | Cn1cc(/C=C2\C(=O)Nc3ccc(S(N)(=O)=O)cc32)c2ccccc21 | 24% | 9% | 76% | 111% | 109% | 97% | 102% |  | 109% | 93%
21 | CC(=O)c1ccc(N2CCOCC2)cc1O |  |  | 82% | 87% | 91% | 129% | 96% | 91% | 91% | 68%
22 | c1ccc(-c2n[nH]c3c2oc2ccccc23)cc1 |  |  | 85% | 84% | 83% | 123% | 92% | 90% | 85% | 67%
23 | N#CCCc1ccc2c(c1)-c1[nH]c3ccc([N+](=O)[O-])cc3c1CC(=O)N2 |  |  |  | 69% | 120% |  |  |  |  | 
24 | c1ccc(-c2n[nH]cc2-c2ccnc3ccccc23)nc1 | 95% | 102% | 96% | 85% |  |  | 99% | 100% | 80% | 72%
25 | Cc1cccc(-c2[nH]c(C(C)(C)C)nc2-c2ccc3c(c2)OCO3)n1 |  |  |  |  |  |  | 103% | 97% | 80% | 75%
26 | CC#CC(=O)Nc1cc2c(Nc3ccc(F)c(Cl)c3)ncnc2cn1 | 92% | 105% | 88% | 101% | 82% | 109% | 91% | 91% | 98% | 81%
27 | Cc1cncc2cccc(S(=O)(=O)N3CCCN(C(=O)CN)C[C@H]3C)c12 | 82% | 49% | 100% | 84% |  |  | 92% | 86% | 90% | 59%
28 | O=C(Nc1cccc(Nc2cc(Nc3cccc(C(F)(F)F)c3)ncn2)c1)C1CC1 | 86% | 98% | 112% |  | 88% | 108% | 93% | 102% | 99% | 91%
29 | Nc1nc(Nc2ccc(S(N)(=O)=O)cc2)nn1C(=S)Nc1c(F)cccc1F | 86% | 31% | 96% | 77% | 125% |  | 95% | 95% |  | 
30 | COc1cc2ncc(-c3ccccc3)nc2cc1OC |  |  | 81% | 82% | 127% | 144% | 95% | 99% | 88% | 75%
31 | CCOc1cc2ncnc(Nc3cccc(Br)c3)c2cc1OCC | 92% | 108% | 65% | 57% | 92% | 79% | 96% | 94% | 80% | 81%
32 | O=C1c2ccccc2-[n+]2ccc3c([nH]c4ccccc43)c21 | 108% | 99% | 110% | 91% | 144% | 130% | 81% | 74% | 75% | 74%
33 | Oc1c2ccccc2c2c3c(cccc13)N=N2 | 77% | 15% | 68% | 18% | 58% | 21% | 75% | 59% | 69% | 64%
34 | Cc1cc2ncc(-c3ccccc3)nc2cc1C | 94% | 101% | 97% | 84% | 126% |  | 100% | 96% | 81% | 75%
35 | Nc1n[nH]c2nnc(-c3c(-c4ccccc4)nn4ccccc34)cc12 | 104% | 98% | 98% | 85% | 123% | 74% | 88% | 83% | 78% | 92%
